The substances below were run against Heat shock cognate 71 kDa protein (UniProt P11142).
Chain of Heat shock cognate 71 kDa protein (P11142 whole entry): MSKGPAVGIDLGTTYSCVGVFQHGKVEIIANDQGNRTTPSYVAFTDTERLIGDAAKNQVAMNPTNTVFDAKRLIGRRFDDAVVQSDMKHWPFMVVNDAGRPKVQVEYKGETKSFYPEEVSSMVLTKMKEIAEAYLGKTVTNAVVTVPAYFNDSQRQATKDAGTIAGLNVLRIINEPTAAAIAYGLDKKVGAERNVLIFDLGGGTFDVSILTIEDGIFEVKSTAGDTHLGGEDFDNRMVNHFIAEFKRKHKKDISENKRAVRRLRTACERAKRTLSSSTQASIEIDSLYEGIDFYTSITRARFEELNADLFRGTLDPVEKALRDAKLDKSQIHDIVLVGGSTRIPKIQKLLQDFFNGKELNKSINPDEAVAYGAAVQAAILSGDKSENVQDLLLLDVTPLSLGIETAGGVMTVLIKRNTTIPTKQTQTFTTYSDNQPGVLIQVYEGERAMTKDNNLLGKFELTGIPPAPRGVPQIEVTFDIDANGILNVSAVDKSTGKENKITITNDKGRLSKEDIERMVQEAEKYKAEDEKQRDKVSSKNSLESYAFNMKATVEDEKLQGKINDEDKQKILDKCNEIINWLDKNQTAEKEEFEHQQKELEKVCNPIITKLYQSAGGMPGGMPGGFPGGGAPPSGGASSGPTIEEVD

Chain of Glyceraldehyde-3-phosphate dehydrogenase, P04406 (P04406 whole entry): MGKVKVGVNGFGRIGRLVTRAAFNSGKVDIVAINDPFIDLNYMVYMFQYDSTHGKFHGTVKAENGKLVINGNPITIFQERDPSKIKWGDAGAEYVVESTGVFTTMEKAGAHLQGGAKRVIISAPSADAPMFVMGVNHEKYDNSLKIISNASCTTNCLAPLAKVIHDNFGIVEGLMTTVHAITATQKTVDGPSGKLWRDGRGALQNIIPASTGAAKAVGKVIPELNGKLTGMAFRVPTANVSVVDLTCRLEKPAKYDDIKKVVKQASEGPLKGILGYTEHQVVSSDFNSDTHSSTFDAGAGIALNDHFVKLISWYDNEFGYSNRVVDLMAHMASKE

Listed as a hit, yes:
Thioredoxin, P10599
Glyceraldehyde-3-phosphate dehydrogenase, P04406
Heat shock 70 kDa protein 4L, O95757
